# Source: PubChem BioAssay AID1159580 (chemical genetic matrix, 2015)
# Among all 5,500 compounds or so, about 2,000 (36%) were called active. About 18% were inconclusive and are not listed. This is one part of the list. Unmarked numbers belong to inactive results. No stated cut-off is given here; in the data, active means normalized growth mostly below about 0.91 (no sharp cut-off); inconclusive means no clear call, values can overlap the other calls; inactive means mostly above about 0.92.
# Assay: chemical genetic growth profiling, strain panel (AID 1159580);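 further: tested at 20 µM; growth read once vehicle control cultures reached saturation at 30 °C; 1 = growth at the plate median or of vehicle wells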
# Conditions: growth OD
smiles,measurement,setting,value
Cc1cccc(N(C)C(=S)Oc2ccc3ccccc3c2)c1,normalized growth,"S. cerevisiae deletion strains, locus YJR075W, strain HOC1, stronger effect = lower value",0.971
same,normalized growth,"S. cerevisiae deletion strains, locus YKL009W, strain mrt4, stronger effect = lower value",0.99
same,normalized growth,"S. cerevisiae deletion strains, locus YKL068W, stronger effect = lower value",0.981
same,normalized growth,"S. cerevisiae deletion strains, locus YKL085W, strain MDH1 (second series), stronger effect = lower value",0.979
same,normalized growth,"S. cerevisiae deletion strains, locus YKL085W, strain MDH1, stronger effect = lower value",0.979
same,normalized growth,"S. cerevisiae deletion strains, locus YKL160W, strain elf1, stronger effect = lower value",0.947
same,normalized growth,"S. cerevisiae deletion strains, locus YKL190W, strain CNB1, stronger effect = lower value",0.983
same,normalized growth,"S. cerevisiae deletion strains, locus YKR001C, strain vps1, stronger effect = lower value",1.01
same,normalized growth,"S. cerevisiae deletion strains, locus YKR026C, strain gcn3, stronger effect = lower value",1
same,normalized growth,"S. cerevisiae deletion strains, locus YKR091W, strain srl3, stronger effect = lower value",0.993
same,normalized growth,"S. cerevisiae deletion strains, locus YLL001W, strain dnm1, stronger effect = lower value",0.994
same,normalized growth,"S. cerevisiae deletion strains, locus YLL026W, stronger effect = lower value",0.985
same,normalized growth,"S. cerevisiae deletion strains, locus YLL041C, strain sdh2, stronger effect = lower value",0.987
same,normalized growth,"S. cerevisiae deletion strains, locus YLR027C, strain aat2, stronger effect = lower value",0.99
same,normalized growth,"S. cerevisiae deletion strains, locus YLR039C, strain RIC1, stronger effect = lower value",1.46 [resistant] (active)
same,normalized growth,"S. cerevisiae deletion strains, locus YLR058C, strain SHM2, stronger effect = lower value",0.972
same,normalized growth,"S. cerevisiae deletion strains, locus YLR102C, strain apc9, stronger effect = lower value",0.979
same,normalized growth,"S. cerevisiae deletion strains, locus YLR113W, strain HOG1, stronger effect = lower value",0.91
same,normalized growth,"S. cerevisiae deletion strains, locus YLR221C, strain rsa3, stronger effect = lower value",1.02
same,normalized growth,"S. cerevisiae deletion strains, locus YLR258W, strain gsy2, stronger effect = lower value",0.974
same,normalized growth,"S. cerevisiae deletion strains, locus YLR262C, strain YPT6 (second series), stronger effect = lower value",1.13
same,normalized growth,"S. cerevisiae deletion strains, locus YLR262C, strain YPT6, stronger effect = lower value",1.48 [resistant] (active)
same,normalized growth,"S. cerevisiae deletion strains, locus YLR268W, strain sec22, stronger effect = lower value",0.971
same,normalized growth,"S. cerevisiae deletion strains, locus YLR320W, strain mms22, stronger effect = lower value",0.98
same,normalized growth,"S. cerevisiae deletion strains, locus YLR330W, strain CHS5, stronger effect = lower value",0.984
same,normalized growth,"S. cerevisiae deletion strains, locus YLR342W, strain FKS1 (second series), stronger effect = lower value",0.995
same,normalized growth,"S. cerevisiae deletion strains, locus YLR342W, strain FKS1, stronger effect = lower value",1.01
same,normalized growth,"S. cerevisiae deletion strains, locus YLR357W, strain rsc2, stronger effect = lower value",0.999
same,normalized growth,"S. cerevisiae deletion strains, locus YLR370C, strain arc18, stronger effect = lower value",1.01
same,normalized growth,"S. cerevisiae deletion strains, locus YLR371W, strain rom2, stronger effect = lower value",0.947
same,normalized growth,"S. cerevisiae deletion strains, locus YLR384C, strain iki3, stronger effect = lower value",0.995
same,normalized growth,"S. cerevisiae deletion strains, locus YLR418C, strain cdc73, stronger effect = lower value",0.904
same,normalized growth,"S. cerevisiae deletion strains, locus YML016C, strain PPZ1, stronger effect = lower value",0.998
same,normalized growth,"S. cerevisiae deletion strains, locus YML032C, strain rad52, stronger effect = lower value",0.991
same,normalized growth,"S. cerevisiae deletion strains, locus YML120C, strain ndi1, stronger effect = lower value",1
same,normalized growth,"S. cerevisiae deletion strains, locus YML124C, strain tub3, stronger effect = lower value",0.969
same,normalized growth,"S. cerevisiae deletion strains, locus YMR058W, strain fet3, stronger effect = lower value",0.994
same,normalized growth,"S. cerevisiae deletion strains, locus YMR078C, strain ctf18, stronger effect = lower value",0.965
same,normalized growth,"S. cerevisiae deletion strains, locus YMR125W, strain sto1, stronger effect = lower value",0.988
same,normalized growth,"S. cerevisiae deletion strains, locus YMR129W, stronger effect = lower value",0.991
same,normalized growth,"S. cerevisiae deletion strains, locus YMR205C, strain PFK2, stronger effect = lower value",0.952
same,normalized growth,"S. cerevisiae deletion strains, locus YMR223W, strain ubp8, stronger effect = lower value",0.955
same,normalized growth,"S. cerevisiae deletion strains, locus YMR231W, strain pep5, stronger effect = lower value",1.03
same,normalized growth,"S. cerevisiae deletion strains, locus YMR263W, strain SAP30, stronger effect = lower value",0.958
same,normalized growth,"S. cerevisiae deletion strains, locus YMR307W, strain GAS1, stronger effect = lower value",0.981
same,normalized growth,"S. cerevisiae deletion strains, locus YNL067W, strain RPL9B, stronger effect = lower value",0.989
same,normalized growth,"S. cerevisiae deletion strains, locus YNL071W, strain lat1, stronger effect = lower value",1.01
same,normalized growth,"S. cerevisiae deletion strains, locus YNL183C, strain NPR1, stronger effect = lower value",0.907
same,normalized growth,"S. cerevisiae deletion strains, locus YNL209W, strain ssb2, stronger effect = lower value",0.999
same,normalized growth,"S. cerevisiae deletion strains, locus YNL233W, strain BNI4, stronger effect = lower value",0.985
same,normalized growth,"S. cerevisiae deletion strains, locus YNL248C, strain rpa49, stronger effect = lower value",0.998
same,normalized growth,"S. cerevisiae deletion strains, locus YNL250W, strain rad50, stronger effect = lower value",0.977
same,normalized growth,"S. cerevisiae deletion strains, locus YNL271C, strain bni1, stronger effect = lower value",1
same,normalized growth,"S. cerevisiae deletion strains, locus YNL298W, strain CLA4, stronger effect = lower value",0.99
same,normalized growth,"S. cerevisiae deletion strains, locus YNL307C, strain MCK1, stronger effect = lower value",0.98
same,normalized growth,"S. cerevisiae deletion strains, locus YNL322C, strain KRE1 (second series), stronger effect = lower value",1
same,normalized growth,"S. cerevisiae deletion strains, locus YNL322C, strain KRE1, stronger effect = lower value",0.982
same,normalized growth,"S. cerevisiae deletion strains, locus YNR049C, strain mso1, stronger effect = lower value",0.999
same,normalized growth,"S. cerevisiae deletion strains, locus YNR052C, strain pop2, stronger effect = lower value",0.986
same,normalized growth,"S. cerevisiae deletion strains, locus YOL006C, strain TOP1, stronger effect = lower value",0.828
same,normalized growth,"S. cerevisiae deletion strains, locus YOL012C, strain htz1",0.985
same,normalized growth,"S. cerevisiae deletion strains, locus YOL147C, strain pex11, stronger effect = lower value",0.982
same,normalized growth,"S. cerevisiae deletion strains, locus YOR001W, strain rrp6, stronger effect = lower value",1
same,normalized growth,"S. cerevisiae deletion strains, locus YOR061W, strain CKA2, stronger effect = lower value",0.966
same,normalized growth,"S. cerevisiae deletion strains, locus YOR069W, strain VPS5, stronger effect = lower value",0.988
same,normalized growth,"S. cerevisiae deletion strains, locus YOR070C, strain gyp1, stronger effect = lower value",0.992
same,normalized growth,"S. cerevisiae deletion strains, locus YOR080W, strain dia2, stronger effect = lower value",0.981
same,normalized growth,"S. cerevisiae deletion strains, locus YOR083W, strain WHI5, stronger effect = lower value",0.947
same,normalized growth,"S. cerevisiae deletion strains, locus YOR106W, strain vam3, stronger effect = lower value",0.968
same,normalized growth,"S. cerevisiae deletion strains, locus YOR136W, strain idh2, stronger effect = lower value",0.978
same,normalized growth,"S. cerevisiae deletion strains, locus YOR144C, strain elg1, stronger effect = lower value",0.971
same,normalized growth,"S. cerevisiae deletion strains, locus YOR184W, strain ser1, stronger effect = lower value",0.897
same,normalized growth,"S. cerevisiae deletion strains, locus YOR231W, strain MKK1, stronger effect = lower value",0.945
same,normalized growth,"S. cerevisiae deletion strains, locus YOR265W, strain rbl2, stronger effect = lower value",0.969
same,normalized growth,"S. cerevisiae deletion strains, locus YOR270C, strain vph1, stronger effect = lower value",0.942
same,normalized growth,"S. cerevisiae deletion strains, locus YOR290C, strain snf2, stronger effect = lower value",0.999
same,normalized growth,"S. cerevisiae deletion strains, locus YOR316C, strain cot1, stronger effect = lower value",0.975
same,normalized growth,"S. cerevisiae deletion strains, locus YPL051W, strain arl3, stronger effect = lower value",0.988
same,normalized growth,"S. cerevisiae deletion strains, locus YPL055C, strain LGE1, stronger effect = lower value",0.922
same,normalized growth,"S. cerevisiae deletion strains, locus YPL078C, strain atp4, stronger effect = lower value",0.953
same,normalized growth,"S. cerevisiae deletion strains, locus YPL106C, strain sse1, stronger effect = lower value",0.941
same,normalized growth,"S. cerevisiae deletion strains, locus YPL240C, strain hsp82, stronger effect = lower value",0.99
same,normalized growth,"S. cerevisiae deletion strains, locus YPL256C, strain CLN2, stronger effect = lower value",0.931
same,normalized growth,"S. cerevisiae deletion strains, locus YPR119W, strain clb2, stronger effect = lower value",0.963
same,normalized growth,"S. cerevisiae deletion strains, locus YPR141C, strain kar3, stronger effect = lower value",0.973
same,normalized growth,"S. cerevisiae deletion strains, locus YPR163C, strain tif3, stronger effect = lower value",0.976
same,normalized growth,"S. cerevisiae deletion strains, locus YPR167C, strain met16, stronger effect = lower value",0.973
same,normalized growth,"S. cerevisiae deletion strains, strain wtn01, stronger effect = lower value",0.994
same,normalized growth,"S. cerevisiae strains, strain wild type, stronger effect = lower value",1.01
